Inconclusive results are not listed. Where a call stands in place of a potency, no number is given. A number with no mark means an inactive call. Active and inactive are the calls of the source. Calls follow the shape of the full dose curve.

The experiment can be described thus: Cytotoxicity counterscreen for inhibitors of SARS-CoV-2 cell entry (AID 1645845). Also: nearly all actives have a fitted effect of over 50% in size. As to activity change, negative = cytotoxicity: series mostly up to about 57 µM. The method, boiled down: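 After a 15 min room-temperature ATPLite 1step step, luminescence reflected ATP remaining in HEK293-ACE2 cells exposed to compound for 1 h plus 48 h at 37 C, with percent activity set by cell and no-cell controls.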

For `CC(C)C(=O)c1c(C(C)C)nn2ccccc12`, the Potency result was “inactive”.
The same measure, in the same setting: as for `CC(C)=CCC1C(=O)N(c2ccccc2)N(c2ccccc2)C1=O`, the entry is “inactive”; as for `Nc1ccc(S(=O)(=O)Nc2ccnn2-c2ccccc2)cc1`, “inactive”; as for `CC(=O)OCC(=O)[C@@]1(O)[C@H](OC(C)=O)C[C@H]2[C@@H]3CCC4=CC(=O)C=C[C@]4(C)[C@@]3(F)[C@@H](O)C[C@@]21C`, “inactive”.
In the case of `CO[C@@]1(NC(=O)CSC[C@@H](N)C(=O)O)C(=O)N2C(C(=O)O)=C(CSc3nnnn3C)CS[C@@H]21`, the Potency result was “inactive”.
On the same count and under the same terms, as for `Nc1ccc(S(=O)(=O)Nc2ccc(Cl)nn2)cc1`, the entry is “inactive”; as for `O=C(O)CCCCC(=O)O`, “inactive”.
In the case of `CN1CCN(CC(=O)N2c3ccccc3C(=O)Nc3cccnc32)CC1`, the outcome was “inactive [at 5.25 µM]”.
For `CC(N=C(NC#N)Nc1ccncc1)C(C)(C)C` (stereo not drawn), the Potency result is “inactive”.
Turning to `CC(C)(CO)[C@@H](O)C(=O)NCCCO`, the Potency result is “inactive”.
In the case of `O=C(CCOCCOCCOCCOCCC(=O)Nc1c(I)cc(I)c(C(=O)O)c1I)Nc1c(I)cc(I)c(C(=O)O)c1I`, the Potency result was “inactive”.
On to `CN(CC1(C)CCCO1)S(=O)(=O)c1ccc(Cl)c(S(N)(=O)=O)c1` (stereo not drawn), for which the Potency entry was “inactive”.
On to `CCn1cc(C(=O)O)c(=O)c2cnc(N3CCCC3)nc21`, for which the activity change, negative = cytotoxicity is 1.65% [at 11.3 µM].
Turning to `CC(=O)N(CC(O)CO)c1c(I)c(C(=O)NCCO)c(I)c(C(=O)NCC(O)CO)c1I` (stereo not drawn), the Potency entry was “inactive”.
With `CCCCC[C@H](O)/C=C/[C@@H]1[C@H]2C/C(=C/CCCC(=O)O)O[C@H]2C[C@H]1O`, the Potency entry was “inactive”.
`C[C@]12CCC(=O)C=C1CC[C@H]1[C@@H]3CC[C@](O)(C(=O)CO)[C@@]3(C)C[C@H](O)[C@@]12F`: the Potency result is “inactive”.
As to `CCCc1c2oc(C(=O)O)cc(=O)c2cc2c(=O)cc(C(=O)O)n(CC)c12`, the Potency result is “inactive”.
As to `CC1COc2c(N3CCN(C)CC3)c(F)cc3c(=O)c(C(=O)O)cn1c23` (stereo not drawn), the Potency result was “inactive”.
`Cc1ccsc1/C=C/C1=NCCCN1C`: the Potency result was “inactive”.
Same read-out and setting: with `COc1ccc(C(=O)NCc2ccc(OCCN(C)C)cc2)cc1OC` the entry was “inactive”; with `CCOC(=O)[C@H](CCc1ccccc1)N[C@@H](C)C(=O)N1CCC[C@H]1C(=O)O`, “inactive”; with `CC(=O)O[C@]1(C(C)=O)CC[C@H]2[C@@H]3C[C@H](C)C4=CC(=O)CC[C@]4(C)[C@H]3CC[C@@]21C`, “inactive”.
With `CCCCCCCCCCOc1cc2c(=O)c(C(=O)OCC)c[nH]c2cc1OCC`, the outcome is “inactive [at 5.25 µM]”.
Turning to `CCn1cc(C(=O)O)c(=O)c2cc(F)c(N3CCNC(C)C3)c(F)c21` (stereo not drawn), the Potency result was “inactive”.
Still for that read-out and setting: with `CC(=O)O[C@@H]1C(=O)O[C@@H]2[C@H]1OC(=O)[C@@H]2OC(C)=O` the entry was “inactive”; with `CCCCC(CC)CNC(=O)CC(C)OC(=O)CCC(=O)O` (stereo not drawn), “inactive”; with `OC[C@@H](O)[C@@H](O[C@@H]1O[C@H](CO)[C@H](O)[C@H](O)[C@H]1O)[C@H](O)[C@@H](O)CO`, “inactive”.
As for `O=C(O)/C=C(\CC(=O)O)C(=O)O`, the Potency result was “inactive”.
The same measure, in the same setting: with `Cc1noc(NS(=O)(=O)c2ccc(N)cc2)c1C` the entry was “inactive”; with `CCOC(=O)Oc1ccc(CCNC(=O)[C@H](CCSC)NC(C)=O)cc1OC(=O)OCC`, “inactive”; with `COc1cnc(NS(=O)(=O)c2ccc(N)cc2)nc1`, “inactive”.
With `C#C[C@]1(O)CC[C@H]2[C@@H]3CCc4cc(OC5CCCC5)ccc4[C@H]3CC[C@@]21C`, the Potency result was “inactive”.
`N[C@@H](Cc1cc(I)c(Oc2ccc(O)c(I)c2)c(I)c1)C(=O)O`: the Potency result is “inactive”.
Same read-out and setting: with `CC(=O)OCC(=O)[C@@]1(O)[C@H](C)C[C@H]2[C@@H]3CCC4=CC(=O)C=C[C@]4(C)[C@@]3(F)[C@@H](O)C[C@@]21C` the entry was “inactive”.
On to `Cc1cc(OI)c(C(C)C)cc1-c1cc(C(C)C)c(OI)cc1C`, for which the Potency entry was “inactive”.
For `O=C(Oc1ccccc1)c1ccccc1O`, the Potency result is “inactive”.
On the same count and under the same terms, as for `NC(N)=Nc1nc(CSCC/C(N)=N/S(N)(=O)=O)cs1`, the entry is “inactive”; as for `Oc1ccc(OCc2ccccc2)cc1`, “inactive”.

The values are drawn from PubChem BioAssay (NCATS).
